# Many of the other results were omitted from the sample, so the strongest signals are more common in it than they were.
# B1: Cohesin-hDCIR (Homo sapiens) (protein)
# chain: LDDLDAVRIKVDTVNAKPGDTVRIPVRFSGIPSKGIANCDFVYSYDPNVLEIIEIEPGDIIVDPNPDKSFDTAVYPDRKIIVFLFAEDSGTGAYAITKDGVFATIVAKVKEGAPNGLSVIKFVEVGGFANNDLVEQKTQFFDGGANVGDTTEPATPTTPVTTPTTTDDLDAASQKYSQLLEKKTTKELVHTTLECVKKNMPVEETAWSCCPKNWKSFSSNCYFISTESASWQDSEKDCARMEAHLLVINTQEEQDFIFQNLQEESAYFVGLSDPEGQRHWQWVDQTPYNESSTFWHPREPSDPNERCVVLNFRKSPKRWGWNDVNCLGPQRSVCEMMKIHLHHHHHH
# What was measured:
# Test in all cases: glycan array binding signal (z-score within array); higher = stronger binding
# Settings in all cases: glycan notation: IUPAC condensed, linker removed
# [1] = target: Fuc(a1-2)Gal(b1-4)GlcNAc(b1-6)GalNAc
# In short: (§1)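 Glycan array binding is given as a within-array Z-score, which can be read as non-binding when negative. The arrays, 3228 of them, came from the Consortium for Functional Glycomics database and were retained only where the protein sequence was available. Z-scores were averaged across arrays of the same protein sequence at different concentrations or buffers and across linkers.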
# [2] = target: Fuc(a1-2)[Gal(a1-3)]Gal(b1-4)GlcNAc(b1-3)GalNAc
# In short: as §1
# [3] = target: Fuc(a1-2)[GalNAc(a1-3)]Gal(b1-4)GlcNAc(b1-6)GalNAc
# In short: as §1
# [4] = target: Fuc(a1-2)[GalNAc(b1-3)]Gal
# In short: as §1
# [5] = target: Fuc(a1-3)[GalNAc(b1-4)]GlcNAc6S
# In short: as §1
# Gal(a1-3)Gal(b1-4)GlcNAc = target: Gal(a1-3)Gal(b1-4)GlcNAc
# In short: as §1
# [6] = target: Gal(a1-3)Gal(b1-4)GlcNAc(b1-6)GalNAc
# In short: as §1
# [7] = target: Gal(b1-3)GlcNAc(b1-3)Gal(b1-4)[Fuc(a1-3)]GlcNAc(b1-6)[Gal(b1-3)GlcNAc(b1-3)]Gal(b1-4)Glc
# In short: as §1
# [8] = target: Gal(b1-4)GlcNAc(b1-3)Gal(b1-3)GalNAc
# In short: as §1
# [9] = target: Gal(b1-4)GlcNAc(b1-3)Gal(b1-4)GlcNAc(b1-3)Gal(b1-4)GlcNAc(b1-3)Gal(b1-4)GlcNAc(b1-2)Man(a1-3)[Gal(b1-4)GlcNAc(b1-3)Gal(b1-4)GlcNAc(b1-3)Gal(b1-4)GlcNAc(b1-3)Gal(b1-4)GlcNAc(b1-2)Man(a1-6)]Man(b1-4)GlcNAc(b1-4)[Fuc(a1-6)]GlcNAc
# In short: as §1
# [10] = target: Gal(b1-4)GlcNAc(b1-3)Gal(b1-4)GlcNAc(b1-3)Gal(b1-4)GlcNAc(b1-3)Gal(b1-4)GlcNAc(b1-3)Gal(b1-4)GlcNAc(b1-3)Gal(b1-4)GlcNAc(b1-2)Man(a1-3)[Gal(b1-4)GlcNAc(b1-3)Gal(b1-4)GlcNAc(b1-3)Gal(b1-4)GlcNAc(b1-3)Gal(b1-4)GlcNAc(b1-3)Gal(b1-4)GlcNAc(b1-3)Gal(b1-4)GlcNAc(b1-2)Man(a1-6)]Man(b1-4)GlcNAc(b1-4)GlcNAc
# In short: as §1
# [11] = target: Gal(b1-4)GlcNAc(b1-3)Gal(b1-4)[Fuc(a1-3)]GlcNAc(b1-3)Gal(b1-4)[Fuc(a1-3)]GlcNAc
# In short: as §1
# [12] = target: Gal(b1-4)GlcNAc(b1-3)[Gal(b1-4)GlcNAc(b1-6)]Gal(b1-4)GlcNAc
# In short: as §1
# [13] = target: Gal3S(b1-4)[Fuc(a1-3)]Glc6S
# In short: as §1
# [14] = target: Gal3S(b1-4)[Fuc(a1-3)]GlcNAc6S
# In short: as §1
# GalNAc(a1-3)Gal = target: GalNAc(a1-3)Gal
# In short: as §1
# GalNAc(b1-3)Gal = target: GalNAc(b1-3)Gal
# In short: as §1
# [15] = target: GalNAc(b1-3)Gal(a1-4)Gal(b1-4)GlcNAc(b1-3)Gal(b1-4)Glc
# In short: as §1
# [16] = target: GalNAc(b1-3)Gal(a1-6)Gal(b1-4)Glc
# In short: as §1
# GalNAc(b1-4)GlcNAc6S = target: GalNAc(b1-4)GlcNAc6S
# In short: as §1
# GalNAc4S6S(b1-4)GlcNAc = target: GalNAc4S6S(b1-4)GlcNAc
# In short: as §1
# [17] = target: Glc(a1-6)Glc(a1-6)Glc(a1-6)Glc
# In short: as §1
# [18] = target: GlcNAc(a1-4)Gal(b1-4)GlcNAc(b1-3)Gal(b1-4)Glc
# In short: as §1
# [19] = target: GlcNAc(b1-3)Gal(b1-4)GlcNAc(b1-3)Gal(b1-4)GlcNAc(b1-3)Gal(b1-4)GlcNAc(b1-3)Gal(b1-4)GlcNAc(b1-2)[GlcNAc(b1-3)Gal(b1-4)GlcNAc(b1-3)Gal(b1-4)GlcNAc(b1-3)Gal(b1-4)GlcNAc(b1-3)Gal(b1-4)GlcNAc(b1-6)]Man(a1-6)[GlcNAc(b1-3)Gal(b1-4)GlcNAc(b1-3)Gal(b1-4)GlcNAc(b1-3)Gal(b1-4)GlcNAc(b1-3)Gal(b1-4)GlcNAc(b1-2)Man(a1-3)]Man(b1-4)GlcNAc(b1-4)[Fuc(a1-6)]GlcNAc
# In short: as §1
# [20] = target: GlcNAc(b1-3)Gal(b1-4)GlcNAc(b1-6)[GlcNAc(b1-3)Gal(b1-3)]GalNAc
# In short: as §1
# GlcNAc(b1-3)GalNAc = target: GlcNAc(b1-3)GalNAc
# In short: as §1
# [21] = target: GlcNAc(b1-3)[GlcNAc(b1-6)]GalNAc
# In short: as §1
# GlcNAc(b1-6)GalNAc = target: GlcNAc(b1-6)GalNAc
# In short: as §1
# [22] = target: Kdn(a2-3)Gal(b1-4)[Fuc(a1-3)]GlcNAc
# In short: as §1
# Man(a1-6)Man = target: Man(a1-6)Man
# In short: as §1
# [23] = target: Neu5Ac(a2-3)Gal(b1-3)GalNAc(b1-4)[Neu5Ac(a2-8)Neu5Ac(a2-3)]Gal(b1-4)Glc
# In short: as §1
# [24] = target: Neu5Ac(a2-3)Gal(b1-3)GalNAc6S
# In short: as §1
# [25] = target: Neu5Ac(a2-3)Gal(b1-3)GlcNAc(b1-2)Man
# In short: as §1
# [26] = target: Neu5Ac(a2-3)Gal(b1-3)GlcNAc(b1-2)Man(a1-3)[Neu5Ac(a2-3)Gal(b1-3)GlcNAc(b1-2)Man(a1-6)]Man(b1-4)GlcNAc(b1-4)GlcNAc
# In short: as §1
# [27] = target: Neu5Ac(a2-3)Gal(b1-4)GlcNAc(b1-2)Man(a1-3)[GlcNAc(b1-4)][Neu5Ac(a2-3)Gal(b1-4)GlcNAc(b1-2)Man(a1-6)]Man(b1-4)GlcNAc(b1-4)GlcNAc
# In short: as §1
# [28] = target: Neu5Ac(a2-3)Gal(b1-4)GlcNAc(b1-2)[Neu5Ac(a2-3)Gal(b1-4)GlcNAc(b1-4)]Man(a1-3)[GlcNAc(b1-4)][Neu5Ac(a2-3)Gal(b1-4)GlcNAc(b1-2)[Neu5Ac(a2-3)Gal(b1-4)GlcNAc(b1-6)]Man(a1-6)]Man(b1-4)GlcNAc(b1-4)GlcNAc
# In short: as §1
# [29] = target: Neu5Ac(a2-3)Gal(b1-4)GlcNAc(b1-3)[Neu5Ac(a2-3)Gal(b1-4)GlcNAc(b1-6)]GalNAc
# In short: as §1
# [30] = target: Neu5Ac(a2-3)Gal(b1-4)GlcNAc6S
# In short: as §1
# [31] = target: Neu5Ac(a2-3)Gal(b1-4)[Fuc(a1-3)]GlcNAc
# In short: as §1
# [32] = target: Neu5Ac(a2-3)Gal(b1-4)[Fuc(a1-3)]GlcNAc(b1-6)[Gal(b1-3)]GalNAc
# In short: as §1
# [33] = target: Neu5Ac(a2-3)Gal6S(b1-4)GlcNAc
# In short: as §1
# Neu5Ac(a2-8)Neu5Ac = target: Neu5Ac(a2-8)Neu5Ac
# In short: as §1
# [34] = target: Neu5Gc(a2-3)Gal(b1-3)GlcNAc
# In short: as §1
binder,measurement,setting,value
B1,glycan array binding signal (z-score),[1],5.99
same,glycan array binding signal (z-score),[2],-0.635
same,glycan array binding signal (z-score),[3],5.33
same,glycan array binding signal (z-score),[4],3.31
same,glycan array binding signal (z-score),[5],0.081
same,glycan array binding signal (z-score),Gal(a1-3)Gal(b1-4)GlcNAc,-0.455
same,glycan array binding signal (z-score),[6],5.08
same,glycan array binding signal (z-score),[7],-0.655
same,glycan array binding signal (z-score),[8],-0.458
same,glycan array binding signal (z-score),[9],2.82
same,glycan array binding signal (z-score),[10],-0.417
same,glycan array binding signal (z-score),[11],-0.584
same,glycan array binding signal (z-score),[12],-0.335
same,glycan array binding signal (z-score),[13],-0.343
same,glycan array binding signal (z-score),[14],3.25
same,glycan array binding signal (z-score),GalNAc(a1-3)Gal,1.17
same,glycan array binding signal (z-score),GalNAc(b1-3)Gal,3.75
same,glycan array binding signal (z-score),[15],4.3
same,glycan array binding signal (z-score),[16],5.47
same,glycan array binding signal (z-score),GalNAc(b1-4)GlcNAc6S,0.86
same,glycan array binding signal (z-score),GalNAc4S6S(b1-4)GlcNAc,-0.659
same,glycan array binding signal (z-score),[17],-0.038
same,glycan array binding signal (z-score),[18],-0.696
same,glycan array binding signal (z-score),[19],-0.597
same,glycan array binding signal (z-score),[20],-0.546
same,glycan array binding signal (z-score),GlcNAc(b1-3)GalNAc,-0.415
same,glycan array binding signal (z-score),[21],-0.401
same,glycan array binding signal (z-score),GlcNAc(b1-6)GalNAc,4.02
same,glycan array binding signal (z-score),[22],-0.218
same,glycan array binding signal (z-score),Man(a1-6)Man,3.2
same,glycan array binding signal (z-score),[23],-0.554
same,glycan array binding signal (z-score),[24],1.41
same,glycan array binding signal (z-score),[25],-0.373
same,glycan array binding signal (z-score),[26],-0.312
same,glycan array binding signal (z-score),[27],-0.66
same,glycan array binding signal (z-score),[28],-0.508
same,glycan array binding signal (z-score),[29],0.114
same,glycan array binding signal (z-score),[30],-0.518
same,glycan array binding signal (z-score),[31],-0.342
same,glycan array binding signal (z-score),[32],-0.187
same,glycan array binding signal (z-score),[33],-0.608
same,glycan array binding signal (z-score),Neu5Ac(a2-8)Neu5Ac,-0.297
same,glycan array binding signal (z-score),[34],-0.174

# Source: the supplement of paper PMC8728848
